{"source": "the supplement of paper PMC9262897", "about": "“Low-cost anti-mycobacterial drug discovery using engineered E. coli” (Nature Communications, 2022)", "note": "Where a name gives a salt, the structure may show the parent alone. ± gives the standard deviation of the averaged measurements."}
{"system": "E. coli TESEC Mtb DapB", "assay": "growth (OD600 after 10 h); higher = more growth (less inhibition)", "conditions": "arabinose induction (level): High; compound 0.1 mM; raw OD600 reference: median of DMSO wells […], cell-free background 0.041", "protocol": "(§1)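 TESEC E. coli strains in which the native enzyme is deleted and replaced by arabinose-inducible Mtb Asd, DapB, CysH or TrpD, each grown in its selective medium. Strains were screened against the Prestwick library at 0.1 mM and 1% DMSO in 384-well format at low and high arabinose induction. Growth is read as OD600 after 10 h in triplicate.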"}
{"smiles": "Clc1cc(Cl)c(OCC#CI)cc1Cl", "note": "[Haloprogin]", "growth": "0.245 ± 0.04"}
{"smiles": "CSc1ccc2c(c1)N(CCC1CCCCN1C)c1ccccc1S2", "note": "(stereo not given) [Thioridazine hydrochloride]", "growth": "0.04803 ± 0.00029"}
{"smiles": "C[C@]12C=CC(=O)C=C1CC[C@@H]1[C@@H]2C(=O)C[C@@]2(C)[C@H]1CC[C@]2(O)C(=O)CO", "note": "[Prednisone]", "growth": "0.185 ± 0.0094"}
{"smiles": "Cc1c(OCC(F)(F)F)ccnc1C[S+]([O-])c1nc2ccccc2[nH]1", "note": "(stereo not given) [Lansoprazole]", "growth": "0.175 ± 0.0097"}
{"smiles": "CC(=O)[C@@]1(O)CC[C@H]2[C@@H]3C[C@H](C)C4=CC(=O)C=C[C@]4(C)[C@@]3(F)[C@@H](O)C[C@@]21C", "note": "[Fluorometholone]", "growth": "0.209 ± 0.0065"}
{"smiles": "CN(C)CCCO[C@@H]1[C@H]2OC(C)(C)O[C@H]2O[C@@H]1[C@H](O)CO", "note": "[Amiprilose hydrochloride]", "growth": "0.199 ± 0.017"}
{"smiles": "CCCCN1CCCCC1C(=O)Nc1c(C)cccc1C", "note": "(stereo not given) [Bupivacaine hydrochloride]", "growth": "0.187 ± 0.013"}
{"smiles": "Cn1c(=O)c2c(ncn2CC2OCCO2)n(C)c1=O", "note": "[Doxofylline]", "growth": "0.1957 ± 0.00055"}
{"smiles": "COc1c(N2C[C@@H]3CCCN[C@@H]3C2)c(F)cc2c(=O)c(C(=O)O)cn(C3CC3)c12", "note": "[Moxifloxacin]", "growth": "0.04903 ± 0.00038"}
{"smiles": "C1CCC(C(CC2CCCCN2)C2CCCCC2)CC1", "note": "(stereo not given) [Perhexiline maleate]", "growth": "0.0462 ± 0.0004"}
{"smiles": "CN(C/C=C/C#CC(C)(C)C)Cc1cccc2ccccc12", "note": "[Terbinafine]", "growth": "0.182 ± 0.047"}
{"smiles": "C=CCN1CCCC1CNC(=O)c1cc2nn[nH]c2cc1OC", "note": "(stereo not given) [Alizapride HCl]", "growth": "0.217 ± 0.022"}
{"smiles": "Cc1cc(N)c2ccccc2[n+]1CCCCCCCCCC[n+]1c(C)cc(N)c2ccccc21", "note": "[Dequalinium dichloride]", "growth": "0.0601 ± 0.004"}
{"smiles": "NC1CCN(c2c(F)cc3c(=O)c(C(=O)O)cn(C4CC4)c3c2Cl)C1", "note": "(stereo not given) [Clinafloxacin]", "growth": "0.0489 ± 0.0013"}
{"smiles": "COc1ccc(C(=O)NCc2ccc(OCCN(C)C)cc2)cc1OC", "note": "[Itopride]", "growth": "0.228 ± 0.028"}
{"smiles": "CCC(Cc1c(I)cc(I)c(N)c1I)C(=O)O", "note": "(stereo not given) [Iopanoic acid]", "growth": "0.148 ± 0.005"}
{"smiles": "CCCc1nn(C)c2c(=O)[nH]c(-c3cc(S(=O)(=O)N4CCN(C)CC4)ccc3OCC)nc12", "note": "[Sildenafil]", "growth": "0.199 ± 0.01"}
{"smiles": "N=c1nc(N2CCCCC2)cc(N)n1O", "note": "[Minoxidil]", "growth": "0.18 ± 0.0054"}
{"smiles": "CC(=O)Oc1ccccc1C(=O)O", "note": "[Acetylsalicylic acid]", "growth": "0.198 ± 0.016"}
{"smiles": "Cc1cc(=O)oc2cc(O)ccc12", "note": "[Hymecromone]", "growth": "0.198 ± 0.0059"}
{"system": "E. coli TESEC Mtb DapB", "assay": "growth (OD600 after 10 h); higher = more growth (less inhibition)", "conditions": "arabinose induction (level): Low; compound 0.1 mM; raw OD600 reference: median of DMSO wells 0.227, cell-free background 0.041", "protocol": "as §1"}
{"smiles": "Clc1cc(Cl)c(OCC#CI)cc1Cl", "note": "[Haloprogin]", "growth": "0.259 ± 0.018"}
{"smiles": "CSc1ccc2c(c1)N(CCC1CCCCN1C)c1ccccc1S2", "note": "(stereo not given) [Thioridazine hydrochloride]", "growth": "0.0782 ± 0.052"}
{"smiles": "C[C@]12C=CC(=O)C=C1CC[C@@H]1[C@@H]2C(=O)C[C@@]2(C)[C@H]1CC[C@]2(O)C(=O)CO", "note": "[Prednisone]", "growth": "0.267 ± 0.014"}
{"smiles": "Cc1c(OCC(F)(F)F)ccnc1C[S+]([O-])c1nc2ccccc2[nH]1", "note": "(stereo not given) [Lansoprazole]", "growth": "0.203 ± 0.02"}
{"smiles": "CC(=O)[C@@]1(O)CC[C@H]2[C@@H]3C[C@H](C)C4=CC(=O)C=C[C@]4(C)[C@@]3(F)[C@@H](O)C[C@@]21C", "note": "[Fluorometholone]", "growth": "0.272 ± 0.017"}
{"smiles": "CN(C)CCCO[C@@H]1[C@H]2OC(C)(C)O[C@H]2O[C@@H]1[C@H](O)CO", "note": "[Amiprilose hydrochloride]", "growth": "0.269 ± 0.046"}
{"smiles": "CCCCN1CCCCC1C(=O)Nc1c(C)cccc1C", "note": "(stereo not given) [Bupivacaine hydrochloride]", "growth": "0.266 ± 0.047"}
{"smiles": "Cn1c(=O)c2c(ncn2CC2OCCO2)n(C)c1=O", "note": "[Doxofylline]", "growth": "0.238 ± 0.0011"}
{"smiles": "COc1c(N2C[C@@H]3CCCN[C@@H]3C2)c(F)cc2c(=O)c(C(=O)O)cn(C3CC3)c12", "note": "[Moxifloxacin]", "growth": "0.04933 ± 0.00035"}
{"smiles": "C1CCC(C(CC2CCCCN2)C2CCCCC2)CC1", "note": "(stereo not given) [Perhexiline maleate]", "growth": "0.0474 ± 0.002"}
{"smiles": "CN(C/C=C/C#CC(C)(C)C)Cc1cccc2ccccc12", "note": "[Terbinafine]", "growth": "0.218 ± 0.03"}
{"smiles": "C=CCN1CCCC1CNC(=O)c1cc2nn[nH]c2cc1OC", "note": "(stereo not given) [Alizapride HCl]", "growth": "0.201 ± 0.017"}
{"smiles": "Cc1cc(N)c2ccccc2[n+]1CCCCCCCCCC[n+]1c(C)cc(N)c2ccccc21", "note": "[Dequalinium dichloride]", "growth": "0.0586 ± 0.0011"}
{"smiles": "NC1CCN(c2c(F)cc3c(=O)c(C(=O)O)cn(C4CC4)c3c2Cl)C1", "note": "(stereo not given) [Clinafloxacin]", "growth": "0.0481 ± 0.00067"}
{"smiles": "COc1ccc(C(=O)NCc2ccc(OCCN(C)C)cc2)cc1OC", "note": "[Itopride]", "growth": "0.268 ± 0.025"}
{"smiles": "CCC(Cc1c(I)cc(I)c(N)c1I)C(=O)O", "note": "(stereo not given) [Iopanoic acid]", "growth": "0.177 ± 0.005"}
{"smiles": "CCCc1nn(C)c2c(=O)[nH]c(-c3cc(S(=O)(=O)N4CCN(C)CC4)ccc3OCC)nc12", "note": "[Sildenafil]", "growth": "0.27 ± 0.045"}
{"smiles": "N=c1nc(N2CCCCC2)cc(N)n1O", "note": "[Minoxidil]", "growth": "0.209 ± 0.019"}
{"smiles": "CC(=O)Oc1ccccc1C(=O)O", "note": "[Acetylsalicylic acid]", "growth": "0.237 ± 0.054"}
{"smiles": "Cc1cc(=O)oc2cc(O)ccc12", "note": "[Hymecromone]", "growth": "0.208 ± 0.032"}
